Laboratory results as given in the supplement of paper PMC10849652.
The full data set covers some 8,800 targets. This sample favours those with a hit. About 0.5% of all pairs of compound and target were hits. A number with no mark means an inactive call.

These targets were tested with C1=CC=C(C=C1)[C@H](COC2=CC3=C(C=C2)NC(=O)N3)NC(=O)C4=CC=CN(C4=O)CC5=CC(=C(C=C5)F)F (assay: log2 fold change, soluble protein after heating vs DMSO (PISA); higher = thermal stabilisation; K562 lysate, 10 uM; active = over 0.2 and 3.5 SD of the protein, either way, in both replicates (recomputed)).
Method in brief: (§1)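 Log-two fold change in thermal stability relative to solvent controls is reported from duplicates. For each sample, crude K562 extract from dounce-homogenised pellets in PBS pH 7.4 with 1 mM MgCl2, at 1 mg/mL protein, was treated with 10 μM compound for 30 min. Aliquots heated for 3 min across 48°C-58°C were pooled, brought to 0.5% NP-40 at 4°C and cleared at 21,000xg for 90 min. The supernatant was quantified by TMTpro 16plex LC-MS/MS with channel sums equalised.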

Sequence of UniProt Q9UPT9 (Q9UPT9 whole entry, looked up): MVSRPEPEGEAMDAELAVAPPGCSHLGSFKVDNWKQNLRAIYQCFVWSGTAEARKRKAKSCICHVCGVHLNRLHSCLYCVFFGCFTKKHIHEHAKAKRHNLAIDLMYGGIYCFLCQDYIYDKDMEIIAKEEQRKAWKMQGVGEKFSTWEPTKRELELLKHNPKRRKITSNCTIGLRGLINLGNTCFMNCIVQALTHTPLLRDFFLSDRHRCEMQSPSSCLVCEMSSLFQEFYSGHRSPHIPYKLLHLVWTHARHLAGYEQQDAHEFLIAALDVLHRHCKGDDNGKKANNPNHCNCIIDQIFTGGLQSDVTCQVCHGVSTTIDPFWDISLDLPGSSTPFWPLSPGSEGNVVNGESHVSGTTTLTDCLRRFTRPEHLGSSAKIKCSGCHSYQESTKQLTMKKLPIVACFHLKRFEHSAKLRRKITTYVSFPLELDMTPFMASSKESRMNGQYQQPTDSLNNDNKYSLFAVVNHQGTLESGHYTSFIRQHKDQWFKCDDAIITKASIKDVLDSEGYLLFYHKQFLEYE
Sequence of UniProt O95619 (O95619 whole entry, looked up): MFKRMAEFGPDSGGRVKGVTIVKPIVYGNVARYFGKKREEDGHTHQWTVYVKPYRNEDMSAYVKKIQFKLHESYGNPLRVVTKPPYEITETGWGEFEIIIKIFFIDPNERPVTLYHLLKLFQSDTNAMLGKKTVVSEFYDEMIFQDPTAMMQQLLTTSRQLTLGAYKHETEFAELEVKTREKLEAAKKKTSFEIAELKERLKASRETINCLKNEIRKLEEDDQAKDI
Sequence of UniProt P40337 (P40337 whole entry, looked up): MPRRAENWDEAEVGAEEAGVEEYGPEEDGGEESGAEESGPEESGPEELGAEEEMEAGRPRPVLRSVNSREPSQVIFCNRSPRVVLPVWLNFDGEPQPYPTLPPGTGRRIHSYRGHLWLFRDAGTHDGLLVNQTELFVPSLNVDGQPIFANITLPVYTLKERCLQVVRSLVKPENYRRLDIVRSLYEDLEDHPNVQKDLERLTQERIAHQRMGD
Sequence of UniProt Q96JH7 (Q96JH7 whole entry, looked up): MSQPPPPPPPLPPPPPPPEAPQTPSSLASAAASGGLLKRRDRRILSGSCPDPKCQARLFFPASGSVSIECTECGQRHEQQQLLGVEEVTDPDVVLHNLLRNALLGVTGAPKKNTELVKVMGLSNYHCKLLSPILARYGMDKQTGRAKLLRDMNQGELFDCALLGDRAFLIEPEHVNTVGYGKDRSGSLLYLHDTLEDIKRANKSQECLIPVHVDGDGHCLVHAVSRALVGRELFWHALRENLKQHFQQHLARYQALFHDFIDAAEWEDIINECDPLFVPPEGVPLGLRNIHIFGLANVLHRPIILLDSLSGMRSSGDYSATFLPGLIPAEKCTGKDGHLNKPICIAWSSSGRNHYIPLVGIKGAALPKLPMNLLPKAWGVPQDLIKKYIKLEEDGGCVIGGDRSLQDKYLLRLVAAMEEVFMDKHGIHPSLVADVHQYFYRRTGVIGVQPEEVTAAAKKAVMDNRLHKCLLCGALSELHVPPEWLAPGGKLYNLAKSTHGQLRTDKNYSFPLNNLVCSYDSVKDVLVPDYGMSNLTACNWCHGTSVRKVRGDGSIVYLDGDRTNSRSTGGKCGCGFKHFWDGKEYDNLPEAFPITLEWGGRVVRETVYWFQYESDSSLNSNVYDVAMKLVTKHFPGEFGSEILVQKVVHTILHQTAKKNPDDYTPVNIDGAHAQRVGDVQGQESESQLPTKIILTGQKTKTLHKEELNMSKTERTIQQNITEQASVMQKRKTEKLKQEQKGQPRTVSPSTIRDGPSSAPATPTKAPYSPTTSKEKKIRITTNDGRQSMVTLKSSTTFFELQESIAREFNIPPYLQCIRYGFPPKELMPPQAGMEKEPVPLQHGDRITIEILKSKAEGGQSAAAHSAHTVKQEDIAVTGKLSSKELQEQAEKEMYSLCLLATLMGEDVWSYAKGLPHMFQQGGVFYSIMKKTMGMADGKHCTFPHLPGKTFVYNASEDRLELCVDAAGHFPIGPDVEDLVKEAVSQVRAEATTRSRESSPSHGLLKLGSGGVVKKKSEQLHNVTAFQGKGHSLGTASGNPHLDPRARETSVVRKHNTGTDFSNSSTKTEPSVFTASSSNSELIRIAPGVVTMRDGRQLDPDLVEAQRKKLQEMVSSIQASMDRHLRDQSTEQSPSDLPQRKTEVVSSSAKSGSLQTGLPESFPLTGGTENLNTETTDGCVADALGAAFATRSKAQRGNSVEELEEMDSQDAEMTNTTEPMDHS
Sequence of UniProt Q9H269 (Q9H269 whole entry, looked up): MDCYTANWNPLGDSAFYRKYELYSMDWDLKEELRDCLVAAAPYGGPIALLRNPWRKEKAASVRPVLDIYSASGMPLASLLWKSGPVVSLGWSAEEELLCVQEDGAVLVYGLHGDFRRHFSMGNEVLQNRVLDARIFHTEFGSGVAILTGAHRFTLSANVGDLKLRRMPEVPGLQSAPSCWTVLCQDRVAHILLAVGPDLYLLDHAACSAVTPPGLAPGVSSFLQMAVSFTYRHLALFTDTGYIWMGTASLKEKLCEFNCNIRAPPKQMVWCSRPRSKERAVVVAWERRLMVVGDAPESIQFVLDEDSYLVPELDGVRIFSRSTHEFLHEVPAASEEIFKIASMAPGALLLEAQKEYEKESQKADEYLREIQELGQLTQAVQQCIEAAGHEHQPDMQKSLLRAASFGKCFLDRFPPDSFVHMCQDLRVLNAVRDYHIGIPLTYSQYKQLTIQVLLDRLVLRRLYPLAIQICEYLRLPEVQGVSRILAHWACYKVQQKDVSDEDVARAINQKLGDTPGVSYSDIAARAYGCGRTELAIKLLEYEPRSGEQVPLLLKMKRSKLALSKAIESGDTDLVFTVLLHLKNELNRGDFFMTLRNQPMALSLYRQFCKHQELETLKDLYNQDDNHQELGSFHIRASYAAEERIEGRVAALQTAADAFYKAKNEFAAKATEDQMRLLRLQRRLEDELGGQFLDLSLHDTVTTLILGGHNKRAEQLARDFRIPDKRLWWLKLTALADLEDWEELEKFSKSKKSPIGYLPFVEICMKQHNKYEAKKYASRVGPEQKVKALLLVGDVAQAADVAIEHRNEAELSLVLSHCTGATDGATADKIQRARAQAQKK
Sequence of UniProt Q9HAD4 (Q9HAD4 whole entry, looked up): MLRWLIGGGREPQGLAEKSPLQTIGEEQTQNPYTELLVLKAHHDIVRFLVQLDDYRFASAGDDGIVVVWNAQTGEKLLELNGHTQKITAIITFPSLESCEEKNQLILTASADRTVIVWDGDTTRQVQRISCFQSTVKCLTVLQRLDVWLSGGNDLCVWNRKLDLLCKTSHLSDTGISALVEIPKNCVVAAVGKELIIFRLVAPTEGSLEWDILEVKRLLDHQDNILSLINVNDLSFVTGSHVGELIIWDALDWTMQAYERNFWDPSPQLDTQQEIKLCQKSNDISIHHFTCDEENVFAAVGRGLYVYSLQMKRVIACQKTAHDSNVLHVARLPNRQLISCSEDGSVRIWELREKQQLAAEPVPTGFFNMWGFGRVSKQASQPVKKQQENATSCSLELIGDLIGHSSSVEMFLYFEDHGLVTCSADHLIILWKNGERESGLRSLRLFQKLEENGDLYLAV
Sequence of UniProt Q8NI36 (Q8NI36 whole entry, looked up): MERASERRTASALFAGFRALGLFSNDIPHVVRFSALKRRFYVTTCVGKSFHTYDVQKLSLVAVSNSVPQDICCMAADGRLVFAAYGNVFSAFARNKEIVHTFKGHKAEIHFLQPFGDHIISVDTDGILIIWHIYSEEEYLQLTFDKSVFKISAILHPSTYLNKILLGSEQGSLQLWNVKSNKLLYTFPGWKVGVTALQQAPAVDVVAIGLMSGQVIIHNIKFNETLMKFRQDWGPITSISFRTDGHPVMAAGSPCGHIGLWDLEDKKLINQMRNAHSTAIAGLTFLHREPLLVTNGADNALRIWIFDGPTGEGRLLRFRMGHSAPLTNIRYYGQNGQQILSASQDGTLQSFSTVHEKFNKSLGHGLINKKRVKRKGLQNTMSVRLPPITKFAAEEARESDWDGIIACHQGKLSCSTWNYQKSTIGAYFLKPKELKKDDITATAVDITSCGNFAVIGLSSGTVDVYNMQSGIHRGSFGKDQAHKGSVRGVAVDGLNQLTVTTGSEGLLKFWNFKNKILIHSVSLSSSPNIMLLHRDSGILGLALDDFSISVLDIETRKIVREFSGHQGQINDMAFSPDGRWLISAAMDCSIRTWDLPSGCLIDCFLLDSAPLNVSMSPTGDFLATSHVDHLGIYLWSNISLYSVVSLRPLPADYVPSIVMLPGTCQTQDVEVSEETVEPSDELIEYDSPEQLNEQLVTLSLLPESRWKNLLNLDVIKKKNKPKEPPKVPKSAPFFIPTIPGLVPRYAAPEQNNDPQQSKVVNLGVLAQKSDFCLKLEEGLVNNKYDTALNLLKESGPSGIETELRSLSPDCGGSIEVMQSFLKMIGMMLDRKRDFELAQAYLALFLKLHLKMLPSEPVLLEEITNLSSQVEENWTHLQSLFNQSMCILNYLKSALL
Sequence of UniProt P50552 (P50552 whole entry, looked up): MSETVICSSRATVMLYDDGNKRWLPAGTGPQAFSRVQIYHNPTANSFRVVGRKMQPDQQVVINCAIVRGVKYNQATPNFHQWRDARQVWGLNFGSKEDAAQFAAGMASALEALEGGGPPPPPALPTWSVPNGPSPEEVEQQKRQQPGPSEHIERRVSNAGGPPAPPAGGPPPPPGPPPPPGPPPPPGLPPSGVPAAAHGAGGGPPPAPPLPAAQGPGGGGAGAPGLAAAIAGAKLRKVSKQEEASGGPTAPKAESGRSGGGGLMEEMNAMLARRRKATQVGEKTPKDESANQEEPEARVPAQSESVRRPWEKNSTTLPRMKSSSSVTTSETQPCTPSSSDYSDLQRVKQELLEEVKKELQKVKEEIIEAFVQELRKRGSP
Sequence of UniProt Q9UK41 (Q9UK41 whole entry, looked up): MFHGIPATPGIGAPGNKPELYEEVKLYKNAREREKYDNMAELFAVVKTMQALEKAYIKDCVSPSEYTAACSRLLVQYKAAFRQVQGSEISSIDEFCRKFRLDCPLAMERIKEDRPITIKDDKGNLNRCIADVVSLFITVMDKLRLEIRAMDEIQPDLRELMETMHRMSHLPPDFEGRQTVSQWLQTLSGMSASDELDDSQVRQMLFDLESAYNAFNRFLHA

Target	log2 fold change
XPOT (UniProt O43592)	-0.017
VASP (UniProt P50552)	-0.005
UQCRC2 (UniProt P22695)	0.003
VPS28 (UniProt Q9UK41)	-0.087
XPNPEP1 isoform 3 (UniProt Q9NQW7)	-0.007
ZNF318 (UniProt Q5VUA4)	-0.017
WIPI2 (UniProt Q9Y4P8)	0.03
YEATS4 (UniProt O95619)	-0.014
WDR36 (UniProt Q8NI36)	0.006
ZDHHC18 (UniProt Q9NUE0)	0.103
UTP18 (UniProt Q9Y5J1)	0.117
VPS37B (UniProt Q9H9H4)	0.028
VPS54 (UniProt Q9P1Q0)	-0.157
VHL (UniProt P40337)	0.165
WDR41 (UniProt Q9HAD4)	0.043
ZMYM2 (UniProt Q9UBW7)	0.105

Target	log2 fold change
ZZEF1 (UniProt O43149)	-0.022
USP3 (UniProt Q9Y6I4)	0.026
YLPM1 (UniProt P49750)	-0.029
USP48 (UniProt Q86UV5)	-0.104
WDR77 (UniProt Q9BQA1)	0.02
ZNF451 (UniProt Q9Y4E5)	-0.038
USP16 (UniProt Q9Y5T5)	0.047
VCPIP1 (UniProt Q96JH7)	-0.025
XPO1 (UniProt O14980)	-0.024
VPS16 (UniProt Q9H269)	-0.035
ZBTB33 (UniProt Q86T24)	0.046
WDR3 (UniProt Q9UNX4)	0.039
VRK2 (UniProt Q86Y07)	0.004
WDR24 (UniProt Q96S15)	-0.066
USP22 (UniProt Q9UPT9)	0.039

These targets were tested with CC1=C(SC2=C1C(=N[C@H](C3=NN=C(N32)C)CC(=O)N)C4=CC=C(C=C4)Cl)C in the same assay as above.
Method in brief: as §1

Target	log2 fold change
XPOT (UniProt O43592)	0.008
VASP (UniProt P50552)	0.006
UQCRC2 (UniProt P22695)	0.037
VPS28 (UniProt Q9UK41)	-0.04
XPNPEP1 isoform 3 (UniProt Q9NQW7)	-0.025
ZNF318 (UniProt Q5VUA4)	0.133
WIPI2 (UniProt Q9Y4P8)	-0.033
YEATS4 (UniProt O95619)	0.05
WDR36 (UniProt Q8NI36)	0.001
ZDHHC18 (UniProt Q9NUE0)	0.115
UTP18 (UniProt Q9Y5J1)	-0.005
VPS37B (UniProt Q9H9H4)	0.039
VPS54 (UniProt Q9P1Q0)	0.136
VHL (UniProt P40337)	0.004
WDR41 (UniProt Q9HAD4)	0.013
ZMYM2 (UniProt Q9UBW7)	0.07

Target	log2 fold change
ZZEF1 (UniProt O43149)	-0.004
USP3 (UniProt Q9Y6I4)	0.006
YLPM1 (UniProt P49750)	-0.04
USP48 (UniProt Q86UV5)	-0.028
WDR77 (UniProt Q9BQA1)	0.012
ZNF451 (UniProt Q9Y4E5)	0.03
USP16 (UniProt Q9Y5T5)	-0.015
VCPIP1 (UniProt Q96JH7)	-0.008
XPO1 (UniProt O14980)	0.023
VPS16 (UniProt Q9H269)	-0.009
ZBTB33 (UniProt Q86T24)	-0.082
WDR3 (UniProt Q9UNX4)	-0.026
VRK2 (UniProt Q86Y07)	0
WDR24 (UniProt Q96S15)	-0.475 (active)
USP22 (UniProt Q9UPT9)	-0.025

What follows are targets tested with CC1=C2C(=CC=C1)N=C(N(C2=O)C3=CC=CC=C3C)CN4C=NC5=C(N=CN=C54)N in the same assay as above.
Method in brief: as §1

Target	log2 fold change
XPOT (UniProt O43592)	0.037
VASP (UniProt P50552)	0.008
UQCRC2 (UniProt P22695)	-0.007
VPS28 (UniProt Q9UK41)	-0.013
XPNPEP1 isoform 3 (UniProt Q9NQW7)	0.002
ZNF318 (UniProt Q5VUA4)	0
WIPI2 (UniProt Q9Y4P8)	-0.008
YEATS4 (UniProt O95619)	-0.029
WDR36 (UniProt Q8NI36)	0.06
ZDHHC18 (UniProt Q9NUE0)	0.075
UTP18 (UniProt Q9Y5J1)	-0.088
VPS37B (UniProt Q9H9H4)	0.01
VPS54 (UniProt Q9P1Q0)	0.044
VHL (UniProt P40337)	-0.029
WDR41 (UniProt Q9HAD4)	0.02
ZMYM2 (UniProt Q9UBW7)	0.062

Target	log2 fold change
ZZEF1 (UniProt O43149)	0.012
USP3 (UniProt Q9Y6I4)	-0.056
YLPM1 (UniProt P49750)	0.034
USP48 (UniProt Q86UV5)	-0.029
WDR77 (UniProt Q9BQA1)	0.012
ZNF451 (UniProt Q9Y4E5)	-0.014
USP16 (UniProt Q9Y5T5)	0.011
VCPIP1 (UniProt Q96JH7)	0.002
XPO1 (UniProt O14980)	0.012
VPS16 (UniProt Q9H269)	0.041
ZBTB33 (UniProt Q86T24)	0.003
WDR3 (UniProt Q9UNX4)	0.006
VRK2 (UniProt Q86Y07)	-0.242
WDR24 (UniProt Q96S15)	-0.093
USP22 (UniProt Q9UPT9)	0.012
